In the library only some 2.2% were active in any assay of this set; here they are far more common.
ADAM17 inh: ADAM17 inhibition, QFRET primary screen | recombinant ADAM17, EDANS/DABCYL FRET peptide cleavage | inhibition, % at 6.95 µM | 370,000 tested, 0.83% active | P78536;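 active = inhibition above the mean of compounds lying between control limits plus 3 SD, set per campaign, cut at about 8.5% in these data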;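 note: 0% = DMSO-only wells as the low control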
Target sequence (P78536 215-824 limits assumed): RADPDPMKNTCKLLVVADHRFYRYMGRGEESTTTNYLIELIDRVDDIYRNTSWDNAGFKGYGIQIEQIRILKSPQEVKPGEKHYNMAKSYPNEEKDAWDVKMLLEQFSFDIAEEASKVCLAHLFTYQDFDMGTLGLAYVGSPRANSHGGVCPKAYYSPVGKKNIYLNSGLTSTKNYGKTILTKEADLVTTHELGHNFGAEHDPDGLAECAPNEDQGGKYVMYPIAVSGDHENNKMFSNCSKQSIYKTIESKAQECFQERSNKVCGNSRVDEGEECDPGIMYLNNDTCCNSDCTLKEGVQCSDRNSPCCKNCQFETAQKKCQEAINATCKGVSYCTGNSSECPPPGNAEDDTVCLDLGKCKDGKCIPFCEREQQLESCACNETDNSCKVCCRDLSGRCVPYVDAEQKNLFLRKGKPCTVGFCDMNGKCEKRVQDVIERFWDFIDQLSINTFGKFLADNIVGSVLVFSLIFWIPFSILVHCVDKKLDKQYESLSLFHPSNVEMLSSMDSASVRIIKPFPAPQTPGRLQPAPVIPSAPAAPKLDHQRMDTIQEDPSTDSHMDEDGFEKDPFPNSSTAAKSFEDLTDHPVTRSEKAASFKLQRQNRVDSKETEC
GC-B act: GC-B (human) receptor activation; 370,000 tested, 0.11% active; activation, % at 10 µM; HEK293-GC-B cells, CNP EC30, cGMP TR-FRET; 0% at EC30 CNP, 100% saturating CNP; P20594;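 active = activation at 10 µM reaching about 35% in either raw or pattern-adjusted values, limit read from the data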
proKLK7 act: activates the human kallikrein-7 zymogen; purified proKLK7, EDANS-DABCYL substrate fluorescence; 100% is mature enzyme control, 0% vehicle; activation, % at 7 µM; 370,000 tested, 0.9% active; AID 652039;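 active = activation above the mean of all tested compounds plus 3 SD, computed per campaign excluding outliers beyond control limits, cut at about 13% in these data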
ADAM10 inh: inhibitors of human ADAM10; O14672; 370,000 tested, 0.62% active; inhibition, % at 7 µM; recombinant ADAM10, EDANS/DABCYL FRET peptide cleavage, 3 h;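 active = inhibition above a per-campaign cutoff equal to the mean of compounds falling between control-based bounds plus 3 SD, cut at about 20% in these data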;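 note: 0% = DMSO wells while the 100% control is not disclosed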
GC-A act: GC-A (human) enzyme activation; P16066; HEK293 GC-A cells, cGMP TR-FRET, EC30 ANP; 0% at EC30 ANP, 100% saturating ANP; activation, % at 10 µM; 370,000 tested, 0.14% active; in the data active = activation above about 40%
KLK7 act conf: confirmation of human kallikrein-7 zymogen activators; shares compounds with proKLK7 act; purified proKLK7, EDANS-DABCYL substrate fluorescence; scaled: vehicle 0, mature enzyme 100; activation, % at 7 µM; 3,200 tested, 68% active; AID 686949;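 active = activation, as change over the incubation, above the mean of all tested compounds plus 3 SD, cut at about 13% in these data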
EDANS-DABCYL int: counter-screen for kallikrein-7 activators: EDANS-DABCYL optical interference; shares compounds with proKLK7 act; EDANS-DABCYL substrate fluorescence interference, no enzyme, 4 h; solvent 0%, active enzyme control 100%; activation, % at 7 µM; 3,200 tested, 80% active;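 active = activation above the all-compound mean plus 3 SD, ignoring values outside control-based bounds, cut at about 4.8% in these data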;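 note: value is the 4 h activation minus the activation read at time zero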
EDANS interf: counter-screen for kallikrein-7 activators: EDANS-DABCYL interference, dose response; shares compounds with proKLK7 act; EDANS-DABCYL peptide fluorescence interference, no enzyme; AID 720493; EC50, µM; 250 tested, 20% active;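 active = compounds that raise the fluorescence signal in this interference counterscreen, with EC50 at or below 10 µM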;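 note: intact quenched peptide substrate alone read at 355 nm excitation and 520 nm emission; signal is fluorescence gain from T0 to T4 after four hours at room temperature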
* = called active by the depositor; i = inactive; x = no result shown.

SMILES	ADAM17 inh	GC-B act	proKLK7 act	ADAM10 inh	GC-A act	KLK7 act conf	EDANS-DABCYL int	others
COCCNC(=O)c1c(N)[nH]c(C(=O)c2ccc(Br)cc2)c1-c1c(OC)ccc2ccccc12	-2	-23	x	3	-31	x	x
FC(F)Oc1ccc(NC(=S)NCc2ccccc2)cc1Cl	6	1	0	10	7	x	x
Cc1ccc(C(=O)Oc2cccc(NC(=O)c3ccco3)c2)cc1S(=O)(=O)N1CCC(C)CC1	7	4	0	13	1	x	x
COc1ccc(CC(=O)NNC(=S)Nc2ccccc2)cc1Br	1	7	0	15	-2	x	x
CCOC(=O)Nc1ccc2c(COC(=O)CNS(=O)(=O)c3cccc(Br)c3)cc(=O)oc2c1	-438	0	15*	i	2	30*	34*
CC1(C)S[C@@H]2[C@H](NC(=O)[C@H](N)c3ccccc3)C(=O)N2[C@H]1C(=O)OC1OC(=O)c2ccccc21 (some centres not stated)	i	0	16*	i	1	6	4.6*
O=C(NCCO)Nc1ccc2nsnc2c1	-150	0	22*	i	4	40*	41*
CCCCN(CC)CCNC(=O)c1cc2c(=O)n(CC)c3ccccc3c2s1	-256	0	14*	i	0	-1	-3
Cc1cccn2c(=O)c3cc(C(N)=S)c(=N)n(CCCOC(C)C)c3nc12	-336	7	46*	i	17	5	5.7*
C=CCN1[C@@H](Cc2ccccc2)COc2cccc(F)c2S1(=O)=O	2	1	0	4	0	x	x
Cc1coc2c1c(C)cc1oc(=O)c(CC(=O)NCCCCCC(=O)O)c(C)c12	-355	-2	18*	i	5	34*	28*	EDANS interf=>70
Cc1ccc(S(=O)(=O)N2CCCC2C(=O)N2CCN(c3ccccc3)CC2)cc1C (configuration not stated)	1	1	0	1	2	x	x
COc1ccc(C(=O)c2[nH]c(N)c(C(=O)c3ccccc3)c2-c2ccc(OC)c(OC)c2)cc1	-2	-1	x	-4	-2	x	x
CC[C@@H]1CN(C)[C@H]2Cc3c([nH]c4ccccc34)C(=O)C[C@@H]1[C@@H]2C(=O)OC	-33	-8	17*	-150	0	5	5.2*
Cn1c(=O)c2[nH]c(-c3ccccc3)c(O)c2n(C)c1=O	-5	-4	17*	-20	-8	41*	40*
Cc1ccc(S(=O)(=O)Oc2ccc(C3C4=C(CCCC4=O)N(CCC(=O)O)C4=C3C(=O)CCC4)cc2Cl)cc1	i	2	6	i	4	x	x
COc1ccc(-c2c(C(F)(F)F)oc3c(CN4CCN(C)CC4)c(O)ccc3c2=O)cc1	-11	5	10	-29	0	x	x
Cc1cccc(N2CCN(S(=O)(=O)c3ccc4c(c3)NC(=O)C(C)S4)CC2)c1C (configuration not stated)	-2	-3	0	-3	-7	x	x
Cc1c(C)c2c(OCC(=O)O)cc3c(c2oc1=O)CCC(C)(C)O3	i	3	33*	i	0	61*	73*
CC(C)C1Oc2cc3oc(=O)ccc3cc2C1=O (configuration not stated)	i	-3	35*	i	-3	29*	27*
C[C@H]1C(c2ccc(F)cc2)=NN(c2ccccc2)[C@@H]1CO	-478	-4	23*	i	16	-13	-26
C[C@H]1C2CC(OC(=O)Nc3cccc(Cl)c3)C(C2)[C@H]2CCCCN21 (some centres not stated)	-7	-3	0	-5	-1	x	x
Cc1sc2nc(SCC(=O)c3ccc(O)c(O)c3)n(C)c(=O)c2c1C	4	-7	0	9	-5	x	x
Cc1c(O)c(=O)c2ccccc2n1C	i	-1	92*	i	0	73*	64*
CC(C)N1Cc2nnn(Cc3ccccc3)c2-c2cc(N3CCCC3)ccc2S1(=O)=O	-7	-14	-4	-37	-10	x	x
SMILES	ADAM17 inh	GC-B act	proKLK7 act	ADAM10 inh	GC-A act	KLK7 act conf	EDANS-DABCYL int	others
COc1ccc(NC(=O)COc2ccc(/C=N/NC(=O)c3cccnc3)cc2OC)cc1	-4	5	20*	2	1	-272	-182
Oc1ccc(C[C@H]2CN([C@@H](Cc3ccccc3)CN3CCC[C@@H]3CN3C(=S)NC[C@@H]3Cc3ccccc3)C(=S)N2CC2CCCCC2)cc1	2	1	0	-17	3	x	x
CCc1cc(=O)oc2c(CNCc3ccc(OC)cc3OC)c(O)c(Cl)cc12	i	-14	44*	i	-2	70*	67*
C[C@H](NC(=O)c1nc[nH]c1C(=O)N1CCc2ccccc2C1)C(=O)OC(C)(C)C	-1	-2	0	0	-4	x	x
CCOc1c2ccc(C(=O)NCc3ccc(OC)cc3)cc2nn1CCOC	-246	-4	13*	i	-1	-4	-5
COc1cc2[nH]c(Cl)c([N+](=O)[O-])c2cc1OC	-180	5	58*	-440	-6	7	5.9*
COCCOC(=O)C1=C(C)NC2=C(C(=O)CC(C)(C)C2)C1c1cccnc1 (configuration not stated)	-215	3	18*	i	-5	39*	34*
CCOC(=O)/C(=N/Nc1ccc(C)cc1)S(=O)(=O)c1ccc(Cl)cc1	0	-3	0	10	-7	x	x
CCOc1ccc(C=Nn2c(-c3ccc(F)cc3)n[nH]c2=S)cc1	2	-8	1	2	1	x	x
Cc1nc2cc(NC(=O)N3CC4(C)CC3CC(C)(C)C4)ccc2n1C (configuration not stated)	-2	-1	0	2	3	x	x
CC(=O)N1CCc2cc(S(=O)(=O)NC3CCN(C(=O)OCc4ccccc4)CC3)ccc21	-1	-9	0	1	4	x	x
CCC(CO)Oc1cc(NCc2ccc(Cl)cc2)c2ncn(C(C)C)c2c1 (configuration not stated)	-9	5	0	-10	5	x	x
Cc1ccc(C)c(-n2c3nc(=O)n(C)c(=O)c-3cc3ccccc32)c1	-337	-4	28*	i	2	15*	23*
CCn1c(Cc2cccs2)nnc1SCC(=O)Nc1cccc2ccccc12	-2	-6	0	-6	-3	x	x
CC(C)(C)c1ccc2c(c1)OC(C(=O)N/N=C/c1ccc[nH]1)CO2 (configuration not stated)	1	-3	x	5	0	x	x
O=C(NCCN1CCC(Cc2ccccc2)CC1)C1CCCN(S(=O)(=O)c2ccc(Cl)s2)C1 (configuration not stated)	-1	-18	0	10	-13	x	x
